The campaign covered roughly 66,000 compounds. About 960 (1.5%) showed an effect of 50% or more. The sample holds strong results, similar compounds and a random draw of the others, so the mix is not that of the screen.
Test system: Trypanosoma brucei
Test: Trypanosoma brucei 72 hour study
Assay type: functional, organism-based
Design: scale not given: in the data most compounds retested in dose-response had high values

SMILES: COCCNC(=O)c1nc(-c2ccc3cc[nH]c3c2)no1
- Percent Effect (30 µM, 30.03 µM): -23.6%

SMILES: O=C(C1CCCC1)N1CCC(c2ccnc(Nc3cnccn3)n2)C1 (stereo not given)
- Percent Effect (30.3 µM, […]): 9.82%

SMILES: CCc1nnsc1C(=O)N1CCCC(n2ccnc2C(C)C)C1 (stereo not given)
- Percent Effect (30.3 µM, […]): -10.58%

SMILES: CCC(=O)N1CCN(C(=O)CCn2cc(Cl)cn2)[C@H]2CS(=O)(=O)C[C@H]21
- Percent Effect (30 µM, 30.03 µM): 35.1%

SMILES: c1cc(N2CCC(CN3CCOCC3)CC2)c2sccc2n1
- Percent Effect (30 µM, 30.03 µM): -9.098%

SMILES: O=C(NCC1OCCc2cn(CC3CCOCC3)nc21)c1ccsc1.O=C(O)C(F)(F)F (stereo not given)
- Percent Effect (30 µM, 30.03 µM): -82.86%

SMILES: Cc1cccc(CN(Cc2cccnc2)C2CC(C)(C)NC(C)(C)C2)n1.O=C(O)CC(O)(CC(=O)O)C(=O)O
- Percent Effect (30.3 µM, […]): -21.3%

SMILES: c1ccc(-c2nc(CCNc3nnc(C4CCC4)o3)no2)cc1
- Percent Effect (30.3 µM, […]): 99.59%

SMILES: CC(C)CN(Cc1nc2c(cnn2C)c(=O)[nH]1)CC(C)C
- Percent Effect (30.3 µM, […]): 3.745%

SMILES: CCCNc1cc(-c2c[nH]nc2C2CCN(C(=O)C3CCC3)C2)ccn1 (stereo not given)
- Percent Effect (30.3 µM, […]): 99.71%

SMILES: O=C(NC1CC1)C1=CC2(CCN(CCO)CC2)c2ccccc21.O=C(O)C(F)(F)F
- Percent Effect (30.3 µM, […]): -19.93%

SMILES: OC1(CN2CCC(Oc3cccc(C(F)(F)F)c3)CC2)CNCCOC1 (stereo not given)
- Percent Effect (30 µM, 30.03 µM): -13.41%

SMILES: Cc1ccsc1CN1CCC(n2cc(C(O)c3ccccc3)nn2)CC1 (stereo not given)
- Percent Effect (30.3 µM, […]): -15.95%

SMILES: Fc1ccc(-c2cnc(C3CCNCC3)cn2)cc1
- Percent Effect (30.3 µM, […]): 58.37%

SMILES: CNCc1ccc([C@@H]2CN(C(C)=O)C[C@H]2C(N)=O)cc1.Cl
- Percent Effect (30.3 µM, […]): -4.211%

SMILES: CCOc1ncccc1CNC(=O)NC1CCOc2ccccc21 (stereo not given)
- Percent Effect (30.3 µM, […]): -12.87%

SMILES: CC(=O)NC1CCN(c2cc(C3CCNCC3)ccn2)CC1.Cl.Cl
- Percent Effect (30.3 µM, […]): -5.403%

SMILES: COc1ccccc1CC1CCCN(CCC(N)=O)C1 (stereo not given)
- Percent Effect (30.3 µM, […]): 100.1%

SMILES: O=C(Nc1cnccn1)[C@@H]1COC[C@H]2CN(C3CCC3)C[C@H]21.O=C(O)C(F)(F)F
- Percent Effect (30 µM, 30.03 µM): -9.316%

SMILES: Cn1cccc1C(O)CNS(=O)(=O)c1ccccc1F (stereo not given)
- Percent Effect (30.3 µM, […]): 21.76%

SMILES: CN1CCN(Cc2cnc3n2CCN(Cc2cccnc2)CC3)CC1.O=C(O)C(F)(F)F.O=C(O)C(F)(F)F.O=C(O)C(F)(F)F
- Percent Effect (30.3 µM, […]): -39.08%

SMILES: COc1cc2c(cc1CNC(Cc1cccs1)c1nccs1)OCO2.Cl (stereo not given)
- Percent Effect (30.3 µM, […]): -17.08%

SMILES: COc1cccc(-c2cc(NCCO)nc3[nH]ccc23)n1
- Percent Effect (30.3 µM, […]): -6.078%

SMILES: Cc1ccc(N2CCCC(c3[nH]ncc3Cc3ccccc3)C2)nn1 (stereo not given)
- Percent Effect (30 µM, 30.03 µM): 42.86%

SMILES: CC(C)c1ncc2c(n1)CN(Cc1cccc3c1OCCO3)CC2
- Percent Effect (30 µM, 30.03 µM): 65.77%

SMILES: Cn1ccnc1C(=O)N1CCC2(CCN2c2ncccn2)C1.O=C(O)C(F)(F)F (stereo not given)
- Percent Effect (30.3 µM, […]): -37.97%

SMILES: Cc1cccc(N2CCC3(CCN(C(=O)c4cccnc4)CC3)C2)n1.O=C(O)C(F)(F)F.O=C(O)C(F)(F)F
- Percent Effect (30 µM, 30.03 µM): 38.81%

SMILES: CN(C(=O)Cc1ccc(NC(=O)NC2CCC2)cc1)c1ccccc1
- Percent Effect (30 µM, 30.03 µM): -6.814%

SMILES: COCC(=O)N1CCN(Cc2cc(-c3ccncc3)nn2C)CC1
- Percent Effect (30.3 µM, […]): -0.9188%

SMILES: NCC(c1ccc(Cl)cc1)N1CCc2sccc2C1 (stereo not given)
- Percent Effect (30.3 µM, […]): 100.3%

SMILES: COC(=O)C(CCSC)NC(=O)Cc1c(C)nn(-c2ccccc2)c1C (stereo not given)
- Percent Effect (30.3 µM, […]): 100.4%

SMILES: CCN(Cc1nc2c(cnn2C)c(=O)[nH]1)c1cc(C)cc(C)c1
- Percent Effect (10 µM): -28.14%
- Percent Effect (30.3 µM, […]): -21.13%

SMILES: N#Cc1ccc(N2CCCC3(CCN(c4cncnc4)C3=O)C2)nc1.O=C(O)C(F)(F)F (stereo not given)
- Percent Effect (30.3 µM, […]): -13.65%

SMILES: Cl.O=C(Nc1cc(C(F)(F)F)c[nH]c1=O)C1CCCCN1 (stereo not given)
- Percent Effect (30 µM, 30.03 µM): 4.306%

SMILES: COc1ccccc1NC(=O)CCNC(=O)c1ccoc1
- Percent Effect (30 µM, 30.03 µM): -15.64%

SMILES: Cc1ccccc1NC(=O)CCNC(=O)c1ccoc1
- Percent Effect (30 µM, 30.03 µM): -20.37%

SMILES: CNc1ccnc(NCCC(=O)Nc2ccccc2OC)n1
- Percent Effect (30 µM, 30.03 µM): 54.56%

SMILES: CNc1ccnc(NCCC(=O)Nc2ccccc2C)n1
- Percent Effect (30 µM, 30.03 µM): 51.25%

SMILES: Cc1ccccc1CC(=O)NCCNc1nccc(C(F)(F)F)n1
- Percent Effect (30 µM, 30.03 µM): -20.25%

SMILES: CNc1ccnc(NCC(=O)Nc2cc(C)ccc2OC)n1
- Percent Effect (30 µM, 30.03 µM): 42.18%

SMILES: CN(C)C(=O)[C@H]1C[C@H]2[C@H](CCN2Cc2ccc3c(c2)OCO3)O1.O=C(O)C(F)(F)F
- Percent Effect (30 µM, 30.03 µM): 17.59%

SMILES: Cl.N#Cc1ccc(CNCC2(c3ccccc3)CCOCC2)cc1
- Percent Effect (30.3 µM, […]): 24.88%

SMILES: Cc1cccc(C(=O)N2CC[C@]3(C[C@H](OCc4ccccn4)CO3)C2)c1.O=C(O)C(F)(F)F
- Percent Effect (30.3 µM, […]): -74.39%

SMILES: O=C(NCc1ccccn1)[C@]12COC[C@H]1CN(Cc1ccccc1F)C2.O=C(O)C(F)(F)F.O=C(O)C(F)(F)F
- Percent Effect (30.3 µM, […]): -30.47%

SMILES: Cc1nc(CN2CC3(CCN(c4ncccn4)C3)CC2=O)cs1.O=C(O)C(F)(F)F (stereo not given)
- Percent Effect (30 µM, 30.03 µM): -28.21%

SMILES: COCCNC(=O)CCn1ncc2c(Cl)cccc21
- Percent Effect (30.3 µM, […]): -10.63%

SMILES: CN1CCN(c2ccccc2NC(=O)NCC[S+](C)[O-])CC1 (stereo not given)
- Percent Effect (30.3 µM, […]): 11.12%

SMILES: CN1CCN(c2ccccc2NC(=O)NCCc2ccccc2)CC1
- Percent Effect (30.3 µM, […]): 100.1%

SMILES: CN1CCN(c2ccccc2NC(=O)NCCc2ccc(O)cc2)CC1
- Percent Effect (30.3 µM, […]): 8.397%

SMILES: O=C(O)C(F)(F)F.O=C1[C@@H]2CCN(Cc3ccoc3)C[C@@H]2OCCN1c1ccccc1
- Percent Effect (30 µM, 30.03 µM): 19.86%

SMILES: CC(C)Oc1ccc(CSc2nnc(CN3CCCC3=O)o2)cc1
- Percent Effect (30 µM, 30.03 µM): 72.7%

SMILES: O=C1CCCN1Cc1nnc(SCc2ccc3c(c2)CCC3)o1
- Percent Effect (30 µM, 30.03 µM): 47.68%

SMILES: CC(C)c1cccc(CSc2nnc(CN3CCCC3=O)o2)n1
- Percent Effect (30 µM, 30.03 µM): -4.842%

SMILES: O=C(Cc1ccccn1)N1CC[C@]2(C[C@@H](Oc3ncccc3F)CO2)C1.O=C(O)C(F)(F)F.O=C(O)C(F)(F)F
- Percent Effect (30 µM, 30.03 µM): -12.46%

SMILES: CN(CCCn1cnc2c(N)ncnc21)Cc1ccccc1
- Percent Effect (30 µM, 30.03 µM): -6.688%

SMILES: CNC(=O)c1cc2c(nc1N(C)C)CCN(c1ncc(F)cn1)CC2.O=C(O)C(F)(F)F
- Percent Effect (30.3 µM, […]): -8.544%

SMILES: OCC1CCCN1c1cc(NCCc2ccsc2)ncn1 (stereo not given)
- Percent Effect (30 µM, 30.03 µM): 6.798%

SMILES: Cc1cc(NC(=O)NCCO)nn1-c1ccc(Cl)cc1Cl
- Percent Effect (30 µM, 30.03 µM): -0.9538%

SMILES: O=C(CN1C(=O)CC2(CCCC2)C1=O)NCCc1nccs1
- Percent Effect (30 µM, 30.03 µM): -3.261%

Source: ChEMBL document CHEMBL3988442, “University of Dundee, Small-Polar-MMV Screening Library” (2021)
